# TDP1 cell noCPT: qHTS for Inhibitors of human tyrosyl-DNA phosphodiesterase 1 (TDP1): qHTS in cells in absence of CPT; Potency, µM (top dose mostly 46.2 µM), for the others: top-dose activity change, negative = growth inhibition, hits mostly inhibitors; 420,000 tested, 15% active; DT40 Tdp1-/- hTDP1 cells, no CPT, ATP luminescence, 48 h; also: potency is read from the fitted curve at half-maximal effect; nearly all actives have a fitted effect of over 55% in size
#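 Readout: luminescence from CellTiter-Glo after 30 min in the dark at RT. Cells: DT40 Tdp1-/- with stable hTDP1, 400/well. Exposure: compounds alone, ≥48 hr, 37 °C.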
# HT1080 IDH1KD tx: kills HT-1080 cells with IDH1 knockdown | 360,000 tested, 2% active | Potency, µM (doses to about 46.1 µM), for inactives: top-dose activity, negative = toxicity, actives largely listed as cytotoxic | HT-1080 IDH1 knockdown viability, ATP luminescence, 48 h;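 also: potency is read from the fitted curve at half-maximal effect; 0% = DMSO wells and -100% = cell-free medium wells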
#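 CellTiter-Glo luminescence after 48 h compound exposure at 37 degrees C of IDH1-knockdown HT-1080 cells in 5% FBS RPMI. %Activity scaled between DMSO wells and cell-free media wells, with curves fitted and assigned curve classes.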
# HT1080-NT tox: kills 2HG-producing HT-1080-NT fibrosarcoma cells. Potency, µM (doses to about 46.1 µM), inactives show at the top dose activity, negative = less viability, actives largely listed as cytotoxic. HT-1080-NT fibrosarcoma viability, CellTiter-Glo ATP luminescence, 48 h. AID 686970. 360,000 tested, 1.6% active;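 also: NT is the 2HG producing partner of a matched IDH1 knockdown line; potency is read from the fitted curve at half-maximal effect; 0% = DMSO-treated cells and -100% = media-only wells without cells; nearly all actives have a fitted effect of over 55% in size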
#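 750 cells/well, RPMI + 5% FBS; 2 h settle, compound pin-transfer, 48 h at 37 degrees C. CellTiter-Glo 10 min RT, luminescence. Normalized to DMSO and media-only wells.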
# IL-1B inflam inh: inhibitors of inflammasome signaling (IL-1 beta secretion); 360,000 tested, 4.7% active; THP-1 LPS/ATP IL-1B secretion, AlphaLISA, 16 h; stronger effect = lower value; activity change, % at 57.5 µM; in the data active = activity change below about -50%; inconclusive = mostly about -30% to -49%
#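 Secreted IL-1B measured by AlphaLISA bead assay after 16 h compound exposure of THP-1 cells; compounds (final up to 57.5 uM) added 1 h before LPS (250 ng/mL) and ATP (1.25 mM) stimulation; lower signal means less secretion.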
# TDP1 cell CPT: growth inhibition of DT40 Tdp1-/-;hTDP1 cells with camptothecin (screen for TDP1 inhibitors); chicken DT40 Tdp1-/-;hTDP1 cells + 20 nM CPT, ATP luminescence, 48 h; Potency, µM (top dose mostly 46.2 µM), for inactives: top-dose activity change, negative = growth inhibition, actives largely listed as inhibitors; 420,000 tested, 12% active; AID 686979; also: potency is read from the fitted curve at half-maximal effect; nearly all actives have a fitted effect of over 55% in size
#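 Chicken DT40 Tdp1-/- cells complemented with human TDP1, 400 cells/well, exposed to compounds plus 20 nM camptothecin for at least 48 h at 37 C; viability read as ATP content by CellTiter-Glo luminescence.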
# uPA surface inh: cell surface uPA generation inhibition. cell surface uPA generation assay, qHTS. Potency, µM (highest dose often 38.3 µM), for inactives: at the top dose activity change, negative = inhibition, hits mostly inhibitors. 330,000 tested, 0.31% active. AID 540303; active = well fitted inhibition curve with a large enough effect; inconclusive = small, poorly fitted or top-dose-only effect; inactive = no such curve, though single readings can be large or run the other way; tested in mouse RAW 264.7 cells; also: potency is read from the fitted curve at half-maximal effect; nearly all actives have a fitted effect of over 55% in size
# * hit, by the source's call; ? = inconclusive; . = no result shown. A selection: hits, their analogues and other compounds. The true share with any hit is near 19%. Unless noted, calls follow the shape of the dose curve; as a rule, active = well fitted curve in the direction sought with a large enough effect; inconclusive = small, poorly fitted or top-dose-only effect, or another doubt; inactive = no such curve, though single readings can be large; an effect the other way counts as inactive or inconclusive. Unless noted, % is scaled to controls: 0 for no effect and ±100 for the full control effect.
SMILES,TDP1 cell noCPT,HT1080 IDH1KD tx,HT1080-NT tox,IL-1B inflam inh,TDP1 cell CPT,uPA surface inh
O=C1CCCC2=C1C(c1cccs1)n1nc(SCc3ccccc3F)nc1N2 (centres undefined),23µM*,-17%,-4%,-5,12µM*,-4%
CN(C)C1C(=O)c2ccccc2C1=O,-4%,?,?,-1,11%,-1%
COCCN(Cc1ccccc1)C(=O)c1cccc(S(=O)(=O)N2CCN(Cc3ccccc3)CC2)c1,18µM*,-20%,-16%,-7,?,.
O=C(O)COc1ccccc1/C=N/NC(=O)COc1ccc(-c2ccccc2)cc1,29µM*,-4%,5%,-15,3%,2%
COC(=O)CSc1nnc(COc2cccc3ccccc23)o1,-13%,1%,-2%,46,-5%,-7%

# Screening results: PubChem BioAssay, National Center for Advancing Translational Sciences (NCATS)
